Screening data: PubChem, National Center for Advancing Translational Sciences (NCATS)
Luciferase inh: inhibitors of firefly luciferase | P08659 | purified firefly luciferase, luminescence, 8 min | Potency, µM (top dose mostly 57.1 µM), inactives show at the top dose activity change, negative = inhibition, actives largely listed as inhibitors | 72,000 tested, 2.2% active | AID 411; also: % is scaled to controls: 0 for no effect and ±100 for the full control effect; nearly all actives have a fitted effect of over 40% in size
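Firefly luciferase (PKLight detection mix) with 10 uM ATP in pH 7.2 imidazole buffer (KCl, MgCl2, Tween 20, BSA). Compounds tested across a concentration series (qHTS). Luminescence read after 8 min at ambient temperature.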
TSHR ag: agonists of human thyroid stimulating hormone receptor; P16473; AID 926; HEK293-CNG-TSHR cells (CNG channel as cAMP sensor), membrane potential dye, cAMP; Potency, µM (highest dose often 57.1 µM), for the others: at the highest dose activation, actives largely listed as activators; 73,000 tested, 0.48% active; active = well fitted activation curve with a large enough effect in the main read-out, with a control signal flat, not every such curve was filed as active; inconclusive = small, poorly fitted or top-dose-only effect, or a change in a side signal; inactive = no such curve, though single readings can be large or run the other way; % of control where 0% means no effect;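 also: the control signal comes from parental cells without the receptor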
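cAMP rise detected as CNG-channel membrane depolarization by fluorescent dye (emission 590 nm), 30 min after compound, following 60 min dye loading containing 100 uM RO 20-1724 at room temperature. Cells: TSHR/CNG HEK 293, with parental CNG HEK 293 as control.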
ERK AVP inh: inhibitors of vasopressin-stimulated ERK signaling pathway | HEK293-V1b, vasopressin-stimulated pERK AlphaScreen | Potency, µM (titrated, usually from 57.5 µM), without a hit: at the highest dose activity, negative = inhibition, actives largely listed as inhibitors | 72,000 tested, 0.99% active | AID 995; also: % is scaled to controls: 0 for no effect and ±100 for the full control effect; nearly all actives have a fitted effect of over 55% in size
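Phosphorylated ERK1/2 detected via AlphaScreen bead proximity in lysates of V1b-expressing HEK293 cells given 25 nM vasopressin for 5 min after 30 min compound exposure (37 °C). AC50 from Hill equation; basal DMSO 0%, vasopressin 100%.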
GBA activity: alters purified human glucocerebrosidase activity; P04062; purified enzyme, resorufin glucoside fluorescence (screen aimed at inhibitors), 20 min; Potency, µM; 48,000 tested, 1.1% active; AID 360; in the data active = potency below about 15 µM; inconclusive = mostly about 16 µM to 33 µM;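 also: the screen sought inhibitors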
Target sequence (P04062 whole entry, looked up): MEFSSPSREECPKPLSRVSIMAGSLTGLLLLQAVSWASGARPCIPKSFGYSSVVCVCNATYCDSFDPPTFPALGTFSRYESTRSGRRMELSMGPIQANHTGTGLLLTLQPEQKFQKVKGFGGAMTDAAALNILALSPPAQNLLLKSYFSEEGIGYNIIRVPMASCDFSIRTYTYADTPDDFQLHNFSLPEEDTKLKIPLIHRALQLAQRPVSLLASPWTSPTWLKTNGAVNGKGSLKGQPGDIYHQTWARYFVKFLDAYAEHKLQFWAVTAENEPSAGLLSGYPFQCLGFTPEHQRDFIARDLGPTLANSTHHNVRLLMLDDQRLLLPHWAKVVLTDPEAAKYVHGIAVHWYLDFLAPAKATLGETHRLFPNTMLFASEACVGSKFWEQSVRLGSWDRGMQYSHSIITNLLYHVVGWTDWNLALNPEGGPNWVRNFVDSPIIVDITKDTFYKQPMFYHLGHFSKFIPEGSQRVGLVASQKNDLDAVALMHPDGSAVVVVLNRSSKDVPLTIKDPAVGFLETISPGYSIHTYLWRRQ
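Wild-type enzyme at 0.2 nM final in 50mM citric acid/KH2PO4, 10mM sodium taurocholate, 0.01% tween-20, pH 5.9, with resorufin beta-D-glucopyranoside at 30 uM final. Compounds titrated, 20 min at RT, red fluorescence read; AC50 from titration.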
PK Bst: pyruvate kinase (B. stearothermophilus) modulation; purified pyruvate kinase, luminescence ATP production; ribose 5-phosphate activator present at AC10; Potency, µM; 51,000 tested, 1.2% active; AID 361; in the data active = potency below about 11 µM; inconclusive = mostly about 12 µM to 25 µM;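 the screen sought inhibitors and activators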;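 also: scaled between full activation by ribose 5 phosphate and full inhibition by luteolin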
HEK293 cAMP ctrl: parental HEK293 cAMP activation (counter-screen); Potency, µM (doses to about 57.1 µM), inactives show at the highest dose activation, most hits filed as activators; parental HEK293 CNG cAMP sensor, membrane potential fluorescence; 73,000 tested, 2.5% active; also: % of control where 0% means no effect; nearly all actives have a fitted effect of over 55% in size
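Parental HEK 293 cells stably expressing a modified CNG channel (no TSHR) report cAMP rise as membrane depolarization. Membrane potential dye with 100 uM RO 20-1724 was loaded for 60 min at room temperature, then compound added for 30 min; fluorescence read at 590 nm.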
The depositor's hits bear a star; i = inactive; ? = inconclusive; . = no result given; ! = not active in a repeat; [ ] = remark or other dose. The list is not random: actives were taken first. Their share in the collection is about 6.1%. Unless noted, calls follow the shape of the dose curve; as a rule, active = well fitted curve in the direction sought with a large enough effect; inconclusive = small, poorly fitted or top-dose-only effect, or another doubt; inactive = no such curve, though single readings can be large; an effect the other way counts as inactive or inconclusive. Potency is read from the fitted curve at half-maximal effect.

SMILES	Luciferase inh	TSHR ag	ERK AVP inh	GBA activity	PK Bst	HEK293 cAMP ctrl
COc1cccc(NC(=O)Nc2cccs2)c1	16µM*	-7%	14%	>77	i	0%
O=S(O)O.O=S(O)O.[Co].[NH2-].[NH2-].[NH2-].[NH2-]	3%[11.4 µM]	3%[11.4 µM]	-5%[11.5 µM]	.	.	21%[11.4 µM]
Cc1ccccc1-c1nc(CS(=O)(=O)CC(=O)Nc2cc(F)ccc2F)c(C)o1	1%	?	13µM*	.	.	?
CCOC(=O)c1cnc(-n2nc(C)cc2C)nc1N1CC(C)OC(C)C1 (stereo not given)	0%	1%	-4%	>77	>57	14%
CC(=O)NC(CC(=O)O)C(=O)NC(CCC(=O)O)C(=O)O (stereo not given)	.	.	0%	.	.	.
CCN(CC)CCC[C@H](C)Nc1c2ccc(Cl)cc2nc2ccc(OC)cc12	6.3µM*!	-60%[25.6 µM]	33%[25.7 µM]	.	.	-16%[25.6 µM]
COc1ccc(Nc2nc(N)nc(CN3CCc4ccccc4C3)n2)cc1	3%	2%	?	.	.	12%
COc1ccc(C(=O)Nc2cccc(C)c2)cc1	6.3µM*	16%[11.4 µM]	-20%	.	.	11%[11.4 µM]
OC(COc1ccc2cc(Br)ccc2c1)CN1CCN(c2ccccn2)CC1 (stereo not given)	0%	12%	25µM*	?	>57	18%
CCCCOC(=O)c1ccc(Nc2ncnc3nc[nH]c23)cc1	1%	0%	.	.	.	3%
COc1ccc2nc3oc(C(=O)N4CCCCC4)cc3cc2c1	13µM*	0%	8%	>77	?	7%
COCC1C2CC[C@H]3C(OCc4ccc(F)cc4C(F)(F)F)OC[C@]4(C)[C@H]3C2=C(CN4C(=O)OC(C)(C)C)[C@H](C)C1COC (stereo not given in full)	.	?	-7%	.	.	?
COc1cc(/C=C(\C#N)C(N)=O)cc(CSc2nc3ccccc3s2)c1O	3%	10%	-18%	.	.	1%
Cc1c(C(=O)NCc2ccccn2)sc2nc(-c3ccc(F)cc3)cn12	-4%	18%	26%	>77	i	9%
N[C@@H](CNO)C(=O)O	2%[11.4 µM]	2%[11.4 µM]	4%[11.5 µM]	.	.	3%[11.4 µM]
O=C(NC1CCCCC1)c1ccc(Cc2nc3ccccc3[nH]2)cc1	.	-5%	.	.	.	3%
COC(=O)c1sccc1NC(=O)c1ccc(OC)cc1	-2%	32%	-12%	>77	>57	15%
C=CCN(C(=O)Cn1nnc2ccccc21)C(C(=O)NCCOC)c1ccc(OC)cc1OC (stereo not given)	-1%	5%	8%	>77	>57	3%
Cc1nn(-c2nc3ccccc3s2)c(N)c1-c1ccc(Cl)cc1	-17%	-3%	2%	10*	7.8*	1%
COCCCn1cnc2c(c1=O)c1nc3ccccc3nc1n2-c1ccccc1	1%	-7%	-16%	>77	>57	-6%
Cc1cc(NC(=O)Nc2ccc3c(ccn3C)c2)sn1	32µM*!	?	?	.	.	-12%
O=S(=O)(/N=C(/Nc1cc(N2CCOCC2)ncn1)c1ccccc1)c1ccccc1	3.2µM*	10%	17%	>77	.	-2%
CCc1ccc(C2CC(c3ccccc3)n3ncnc3N2)cc1 (stereo not given)	-1%	23%	32µM*	.	.	19%
O=C(Nc1ccc(CN2CCCCC2)cc1)c1ccc(Br)o1	13µM*	9%	-30%	>77	>57	11%
O=c1c(-c2ccc(O)cc2)coc2c(C3OC(CO)C(O)C(O)C3O)c(O)ccc12 (stereo not given)	.	.	7%	.	.	.
SMILES	Luciferase inh	TSHR ag	ERK AVP inh	GBA activity	PK Bst	HEK293 cAMP ctrl
CCOc1ccccc1OCc1nn2c(COc3ccccc3)nnc2s1	0%	?	6%	.	>57	16µM*
COC(=O)c1ccc(CSc2nc(C)nc3c2c(=O)n(C)c(=O)n3C)o1	2%	?	.	.	.	25µM*
Clc1ccc2c(c1)N(CCCN1CCCC13CCCCC3)c1ccccc1S2	5%[11.4 µM]	-1%[11.4 µM]	5%[11.5 µM]	.	.	-3%[11.4 µM]
N#CCCn1c(=O)c(CCc2ccccc2)nc2cnc(Oc3cccc(Cl)c3)nc21	0%[11.4 µM]	?	6%	.	.	5µM*
OC[C@@H]1O[C@@H](n2cnc3cncnc32)[C@@H](O)[C@H]1O	2%	-10%	8%	.	.	17%
COc1ccc(COC(=O)N/N=C2/C[C@@H](O)[C@@H](O)[C@@H]3[C@@H]4C(=O)N(Cc5ccc6c(c5)OCO6)C(=O)[C@H]4CC[C@H]23)cc1	1%[11.4 µM]	0%[11.4 µM]	9%[11.5 µM]	.	.	4%[11.4 µM]
Cc1nn(-c2ccccc2)c2c1/C(=N/O)CC(C)(C)C2	1%	?	-26%	>77	>57	25µM*
CCN1CCN(/C=N/c2nc3c(s2)CCCC3)CC1	13µM*	2%	-9%	>77	?	3%
Cn1cnc([N+](=O)[O-])c1SCC(=O)O	2%[11.4 µM]	-5%[11.4 µM]	-6%[11.5 µM]	.	.	6%[11.4 µM]
CC(C)=NOCc1ccc(-c2cc(-c3ccccc3)no2)cc1	0%[11.4 µM]	-3%[11.4 µM]	22%[11.5 µM]	.	.	10%[11.4 µM]
CCOC(=O)CC(=O)CSc1nc2c(c(C)c1C#N)CCC2	?	18%	-29%	.	?	16%
COC(=O)Oc1ccccc1C(=O)O	.	.	7%	.	.	.
O=C(c1csnn1)N1CCC2(CCCN(c3ccc(-c4ccccc4)cc3)C2)CC1	0%[11.4 µM]	-2%	-8%	.	.	18%
CCOC(=O)c1cc(C)sc1N1C(=O)C2C3C=CC(C3)C2C1=O (stereo not given)	2%	2µM*	1%	>77	>57	7%
Cc1cccc(NC(=O)c2sc3nc(-c4ccc(F)cc4)cn3c2C)n1	-4%	?	25%	.	>57	20µM*
CC(C)Nc1c(N)c(=O)oc2ccccc12	2%	1%	1%	>77	>57	10%
Brc1ccc2nc(CSc3ncn[nH]3)cn2c1	25µM*	-1%	2%	>77	>57	-3%
c1ccc(Cc2nn3c(COc4ccccc4)nnc3s2)cc1	2%	-2%	-7%	>77	>57	1%
COc1ccc(NC(=O)C2CCCN(S(=O)(=O)c3ccc(C)cc3)C2)cc1OC (stereo not given)	3%	-2%	?	>77	5.4*	-7%
Cc1ccc(OCc2nc(-c3ccccn3)no2)c(Br)c1	5µM*	6%	1%	.	.	16%
COc1ccccc1/C=N/n1cnnc1	0%	-4%	7%	.	.	5%
COc1ccc(NC(=O)N2CCn3c2nc2ccccc23)cc1	-4%	-5%	-17%	>77	5.6*	12%
